# Article PMC8384837, “Expanding the binding specificity for RNA recognition by a PUF domain”
# Key:
# Assay in all cases: yeast three-hybrid, YBZ-1, SC-Leu-His + 0.5 mM 3-AT, 4 days
# Settings in all cases: tags: N-Gal4 AD-HA kept; label: inside an RPR1-promoter hybrid RNA with tandem MS2 sites; ssRNA
# PUM1 PUF domain R5-RFR = PUM1 PUF domain R5-RFR (Homo sapiens, UniProt Q14671 828-1176, C1007R;R1008F;Q1011R)
# Outline: (§1)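 The interaction score is the log change in variant frequency from input to selection. Scores were computed in log2 with a pseudocount of 1 for absent variants, using Illumina sequencing of PCR-amplified repeat regions. The input came from four days on SC-Leu and the selection from four days on SC-Leu-His + 0.5 mM 3-AT. The cells were strain YBZ-1 (LexA–MS2 coat fusion, HIS3 reporter) co-expressing Pumilio-1 PUF domain libraries and matching RNA elements from a centromeric plasmid.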
# PUM1 PUF domain R3-RAV = PUM1 PUF domain R3-RAV (Homo sapiens, UniProt Q14671 828-1176, C935R;R936A;Q939V)
# Outline: as §1
# PUM1 PUF domain R3-GWG = PUM1 PUF domain R3-GWG (Homo sapiens, UniProt Q14671 828-1176, C935G;R936W;Q939G)
# Outline: as §1
# PUM1 PUF domain R3-RQR = PUM1 PUF domain R3-RQR (Homo sapiens, UniProt Q14671 828-1176, C935R;R936Q;Q939R)
# Outline: as §1
# PUM1 PUF domain R3-SRP = PUM1 PUF domain R3-SRP (Homo sapiens, UniProt Q14671 828-1176, C935S;Q939P)
# Outline: as §1
# PUM1 PUF domain R4-EWD = PUM1 PUF domain R4-EWD (Homo sapiens, UniProt Q14671 828-1176, N971E;H972W;Q975D)
# Outline: as §1
# PUM1 PUF domain R5-QNR = PUM1 PUF domain R5-QNR (Homo sapiens, UniProt Q14671 828-1176, C1007Q;R1008N;Q1011R)
# Outline: as §1
# PUM1 PUF domain R7-GGK = PUM1 PUF domain R7-GGK (Homo sapiens, UniProt Q14671 828-1176, S1079G;N1080G;E1083K)
# Outline: as §1
# PUM1 PUF domain R4-QPS = PUM1 PUF domain R4-QPS (Homo sapiens, UniProt Q14671 828-1176, N971Q;H972P;Q975S)
# Outline: as §1
# PUM1 PUF domain R1-KIM = PUM1 PUF domain R1-KIM (Homo sapiens, UniProt Q14671 828-1176, S863K;R864I;Q867M)
# Outline: as §1
# PUM1 PUF domain R1-NWV = PUM1 PUF domain R1-NWV (Homo sapiens, UniProt Q14671 828-1176, S863N;R864W;Q867V)
# Outline: as §1
# PUM1 PUF domain R1-YYR = PUM1 PUF domain R1-YYR (Homo sapiens, UniProt Q14671 828-1176, S863Y;R864Y;Q867R)
# Outline: as §1
# PUM1 PUF domain R2-IVF = PUM1 PUF domain R2-IVF (Homo sapiens, UniProt Q14671 828-1176, N899I;Y900V;Q903F)
# Outline: as §1
# Sequence of PUM1 PUF domain R5-RFR (Q14671 828-1176 C1007R/R1008F/Q1011R): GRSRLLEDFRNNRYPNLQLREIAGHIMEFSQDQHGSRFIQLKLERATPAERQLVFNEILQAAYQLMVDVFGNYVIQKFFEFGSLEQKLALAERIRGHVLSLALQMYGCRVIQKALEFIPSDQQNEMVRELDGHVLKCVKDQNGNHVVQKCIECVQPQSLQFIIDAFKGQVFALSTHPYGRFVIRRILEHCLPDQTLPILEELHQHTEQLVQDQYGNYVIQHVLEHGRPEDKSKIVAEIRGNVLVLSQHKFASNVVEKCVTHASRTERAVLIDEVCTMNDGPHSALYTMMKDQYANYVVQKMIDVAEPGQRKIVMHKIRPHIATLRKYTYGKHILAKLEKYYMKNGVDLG
# Sequence of PUM1 PUF domain R3-GWG (Q14671 828-1176 C935G/R936W/Q939G): as the sequence (Q14671 828-1176 C1007R/R1008F/Q1011R) above, with C108G, R109W, Q112G, R180C, F181R, R184Q counted along it
# Sequence of PUM1 PUF domain R1-YYR (Q14671 828-1176 S863Y/R864Y/Q867R): as the sequence (Q14671 828-1176 C1007R/R1008F/Q1011R) above, with S36Y, R37Y, Q40R, R180C, F181R, R184Q counted along it
sequence,measurement,setting,value
GGCUAGAACUAGUGGAUCCCCCGGCGCCCGGCGGCUCGAGCCCGGGUAAGUGUGAAUAGUCUGCAUGCCGCCGGGCGCCAUGCCUGCAGGUCGACUCUAGAAAACAUG,binding signal,PUM1 PUF domain R5-RFR,2.74 log2 enrichment (interaction score)
GGCUAGAACUAGUGGAUCCCCCGGCGCCCGGCGGCUCGAGCCCGGGUAAGUGUAAUUAGUCUGCAUGCCGCCGGGCGCCAUGCCUGCAGGUCGACUCUAGAAAACAUG,binding signal,PUM1 PUF domain R3-RAV,3.5 log2 enrichment (interaction score)
same,binding signal,PUM1 PUF domain R3-GWG,1.55 log2 enrichment (interaction score)
same,binding signal,PUM1 PUF domain R3-RQR,3.88 log2 enrichment (interaction score)
same,binding signal,PUM1 PUF domain R3-SRP,1.56 log2 enrichment (interaction score)
GGCUAGAACUAGUGGAUCCCCCGGCGCCCGGCGGCUCGAGCCCGGGUAAGUGUAGAUAGUCUGCAUGCCGCCGGGCGCCAUGCCUGCAGGUCGACUCUAGAAAACAUG,binding signal,PUM1 PUF domain R4-EWD,4.33 log2 enrichment (interaction score)
GGCUAGAACUAGUGGAUCCCCCGGCGCCCGGCGGCUCGAGCCCGGGUAAGUGUUAAUAGUCUGCAUGCCGCCGGGCGCCAUGCCUGCAGGUCGACUCUAGAAAACAUG,binding signal,PUM1 PUF domain R5-RFR,3.92 log2 enrichment (interaction score)
same,binding signal,PUM1 PUF domain R5-QNR,2.93 log2 enrichment (interaction score)
GGCUAGAACUAGUGGAUCCCCCGGCGCCCGGCGGCUCGAGCCCGGGUAAGUUUAAAUAGUCUGCAUGCCGCCGGGCGCCAUGCCUGCAGGUCGACUCUAGAAAACAUG,binding signal,PUM1 PUF domain R7-GGK,3.4 log2 enrichment (interaction score)
GGCUAGAACUAGUGGAUCCCCCGGCGCCCGGCGGCUCGAGCCCGGGUAAGUGUAUAUAGUCUGCAUGCCGCCGGGCGCCAUGCCUGCAGGUCGACUCUAGAAAACAUG,binding signal,PUM1 PUF domain R4-QPS,3.86 log2 enrichment (interaction score)
GGCUAGAACUAGUGGAUCCCCCGGCGCCCGGCGGCUCGAGCCCGGGUAAGUGUAAAUUGUCUGCAUGCCGCCGGGCGCCAUGCCUGCAGGUCGACUCUAGAAAACAUG,binding signal,PUM1 PUF domain R1-KIM,3.49 log2 enrichment (interaction score)
same,binding signal,PUM1 PUF domain R1-NWV,4.33 log2 enrichment (interaction score)
same,binding signal,PUM1 PUF domain R1-YYR,7.65 log2 enrichment (interaction score)
GGCUAGAACUAGUGGAUCCCCCGGCGCCCGGCGGCUCGAGCCCGGGUAAGUGUAAAGAGUCUGCAUGCCGCCGGGCGCCAUGCCUGCAGGUCGACUCUAGAAAACAUG,binding signal,PUM1 PUF domain R2-IVF,4.01 log2 enrichment (interaction score)
